Source: PubChem (National Center for Advancing Translational Sciences (NCATS))
Many of the other results were omitted from the sample, so hits are more common in it than they were.
Tb PFK block – inhibitors of T. brucei phosphofructokinase; T. brucei PFK, ADP-Glo luminescence; Potency, µM (doses to about 57.5 µM), most hits filed as inhibitors; hit rate 0.17% among 330,000; further: nearly all actives have a fitted effect of over 60% in size
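PFK 1.25 nM, F6P 0.5 mM, ATP 0.1 mM, 0.1 M TEA pH 8.0, 5 mM MgCl2, 0.01% Tween20, 0.1% BSA; 45 min RT. ADP-Glo readout. qHTS titration up to 57 uM; curves fitted, compounds curve-classed.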
PI5P4K alpha inh – blocks human PI5P4K alpha kinase activity; hit rate 1.2% among 330,000; PI5P4Kalpha enzyme, ADP-Glo luminescence, 60 min; active compounds read low; max response, %; P48426; active means max response of -50% or lower; inconclusive means between -30% and -50%; inactive means -30% or higher; further: value at the top dose of about 77 µM
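Single end-point luminescence (ADP-Glo) quantified ADP from PI5P4Kalpha turnover; ATP 5 microM final, 1 h at RT, 0.1% CHAPS and 0.28 mM EGTA in HEPES pH 7.4.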
Pin1 inhibitor – blocks the human prolyl isomerase Pin1 | Q13526 | Pin1 FP peptide displacement, HiFluor488, 10 min | Potency, µM (titrated, usually from 115 µM), actives largely listed as inhibitors | hit rate 0.009% among 390,000 | AID 504891; active means well fitted inhibition curve with a large enough effect in the polarisation, with a control signal flat, not every such curve was filed as active; inconclusive means small, poorly fitted or top-dose-only effect, or effect the other way, or a change in a side signal; inactive means no such curve, though single readings can be large or run the other way; the % refers to the polarisation
Target sequence (Q13526 whole entry, looked up): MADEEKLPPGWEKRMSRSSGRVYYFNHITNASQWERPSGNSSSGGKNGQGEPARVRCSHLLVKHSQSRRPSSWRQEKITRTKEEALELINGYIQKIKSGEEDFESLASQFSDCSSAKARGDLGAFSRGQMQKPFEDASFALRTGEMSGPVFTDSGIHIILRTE
PGK inhibitor – T. brucei PGK inhibition | Potency, µM (doses to about 57.5 µM), hits mostly inhibitors | hit rate 0.043% among 380,000 | PGK/GAPDH coupled, Kinase-Glo luminescence, 60 min | AID 602233; further: nearly all actives have a fitted effect of over 60% in size
Target sequence (P07378 whole entry, looked up): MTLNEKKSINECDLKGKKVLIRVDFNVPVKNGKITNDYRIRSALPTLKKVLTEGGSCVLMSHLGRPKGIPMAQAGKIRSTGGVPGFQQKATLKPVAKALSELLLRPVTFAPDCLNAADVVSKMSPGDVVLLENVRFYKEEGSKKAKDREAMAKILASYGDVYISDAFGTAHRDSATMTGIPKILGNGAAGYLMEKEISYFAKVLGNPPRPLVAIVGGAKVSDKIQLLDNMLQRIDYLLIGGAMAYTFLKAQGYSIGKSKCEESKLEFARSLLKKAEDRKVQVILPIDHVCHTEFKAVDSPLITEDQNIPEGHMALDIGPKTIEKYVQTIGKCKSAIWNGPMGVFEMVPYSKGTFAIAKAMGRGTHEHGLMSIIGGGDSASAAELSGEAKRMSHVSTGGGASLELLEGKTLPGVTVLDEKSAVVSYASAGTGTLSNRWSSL
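Luminescent ATP detection (Kinase-Glo Plus) follows a 60-minute room-temperature incubation, with wells lacking PGK as controls. Buffer: 100 mM TEA (pH 7.6), 5 mM MgCl2, 0.01% Tween-20. Coupling enzyme GAPDH (100 nM final) supplies unstable 1,3-BPG in-well.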
PI4K2A block – PI4K2A (human) kinase inhibition. Q9BTU6. purified PI4K2A, ADP-Glo luminescence, 1 h; active compounds read low. activity change, negative = inhibition, % at 76.9 µM. hit rate 0.13% among 420,000. AID 1346378; in the data active means activity change below about -50%; inconclusive means mostly about -30% to -49%
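In this quantitative HTS, ADP production by PI4K2A was quantified luminescently after 1 h at ambient temperature; 100 microM adenosine served as plate-quality control.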
ADP-Glo counter – ADP-Glo luciferase interference, PI5P4K counter-screen; shares compounds with PI5P4K alpha inh; ADP-Glo detection counter-screen, luciferase luminescence, no enzyme; Potency, µM (doses to about 76.9 µM), usual class: inhibitors; 1,100 tested, under 10 active; AID 743285
A number is an active result; . = inactive; ? = inconclusive; / = no result shown; [ ] = dose if it differs, or a comment. Unless noted, the call rests on the fitted dose curve; in most records, active means well fitted curve in the direction sought with a large enough effect; inconclusive means small, poorly fitted or top-dose-only effect, or another doubt; inactive means no such curve, though single readings can be large; an effect the other way counts as inactive or inconclusive.

SMILES	Tb PFK block	PI5P4K alpha inh	Pin1 inhibitor	PGK inhibitor	PI4K2A block	ADP-Glo counter
N#Cc1nc(Cc2cccc3ccccc23)oc1N1CCCCC1	.	.	.	.	.	/
COc1ccccc1CNc1nc(NCc2ccc3occc3c2)c2sccc2n1	/	/	/	/	.	.
O=C1CCC(C(=O)Nc2ccccc2)N1 (stereo unspecified)	.	.	.	.	.	/
O=C1CCC(C(=O)Nc2ccc([N+](=O)[O-])cc2)N1 (stereo unspecified)	.	-54.4	?	.	.	.
C/C(=N\NC(=O)c1cccc(Br)c1)c1cccnc1	.	.	.	.	.	/
COc1ccccc1Nc1ccc2c(O)cc(S(=O)(=O)O)cc2c1	/	-102	21µM	22µM	-59	.
CCOc1ccc(CCNC(c2nnc(-c3ccccc3)o2)c2ccccc2Cl)cc1OCC (stereo unspecified)	/	/	.	.	.	/
COc1ccc(S(=O)(=O)O)cc1P(=O)(c1ccccc1)c1ccccc1	.	.	.	.	.	/
COc1cccc(NS(=O)(=O)c2ccc3c(c2)C2C=CCC2C(c2ccc(C(=O)O)cc2)N3)c1 (stereo unspecified)	.	-66	?	.	.	.
NS(=O)(=O)c1ccc(NC(=O)C2Cc3ccccc3CN2C(=O)c2ccco2)cc1 (stereo unspecified)	?	-87	.	.	.	.
O=C(Cn1cncn1)NCc1ccccc1Br	.	-62	.	.	.	.
O=C(O)c1cc2c(N3CCC(Cc4ccccc4)CC3)ncnc2s1	.	/	.	.	.	.
CC(=O)Nc1ccc(NC(=O)c2cccc(C(=O)OC(C)C)n2)cc1	.	.	.	.	.	/
CCC(C)n1c(SCC(=O)Nc2ccc3[nH]c(=O)[nH]c3c2)nc2ccccc2c1=O (stereo unspecified)	.	-50	.	.	.	.
O=C(CSc1nc(O)cc(=O)n1-c1ccccc1)Nc1nc2ccccc2s1	.	-66.1	.	.	.	.
COc1ccc(C)cc1NC(=O)CSc1nnc(-c2ccc(C)cc2)o1	.	.	.	.	.	/
CC(C)(C)c1ccc(O)c(/C=N\O)c1	.	.	.	.	.	/
O=C(NC1CC1)C1CCN(S(=O)(=O)c2cc([N+](=O)[O-])ccc2Cl)CC1	.	-56	/	.	.	.
N#Cc1c(SCC(=O)Nc2nc3ccc(Br)cc3s2)sc2c(O)cc(=O)[nH]c12	.	-101.7	?	?	.	.
CCCn1c(SCC(=O)N2c3ccccc3Sc3ccccc32)nc2c1c(=O)n(C)c(=O)n2C	.	.	.	.	.	.
O=C(NCc1ccco1)c1ccc2c(c1)C(=O)N(C1CCCCC1)C2=O	.[0.46 µM]	.	.	.	.	/
O=S(=O)(NCc1ccccc1Cl)c1ccc(-n2cccn2)cc1	.	.	.	.	.	/
CC(=O)N1CCC(N(CCN2CCOCC2)C(=S)Nc2ccc(C)cc2)CC1	.	.	.	.	.	/
COc1ccc(-c2cc(CNc3nc(NC(C)C)nc4cc(-c5ccccc5)sc34)on2)cc1	/	/	/	/	.	.
COc1cc(-c2cc3n(C)c(C)c(CCC(=O)NCc4ccccc4)c(=O)n3n2)cc(OC)c1OC	/	/	.	.	.	/
SMILES	Tb PFK block	PI5P4K alpha inh	Pin1 inhibitor	PGK inhibitor	PI4K2A block	ADP-Glo counter
O=C(N/N=C/c1c[nH]c2ccccc12)c1ccccc1Cl	.	.	.	.	.	/
COCCNC(=O)c1c[nH]n2c(=O)cc(C3CCN(C(=O)OC(C)(C)C)CC3)nc12	.	.	.	.	.	/
COc1ccccc1CNc1nc(NCCOc2ccccc2)c2sccc2n1	/	/	/	/	.	.
COc1ccccc1CNS(=O)(=O)c1cnc(N)nc1	/	/	.	.	.	/
O=C(O)c1sccc1NC(=O)c1c(Cl)cccc1Cl	.	-55	.	.	.	.
CCCCN(C(=O)c1cc(Cl)nc2ccccc12)c1c(N)n(CCC)c(=O)[nH]c1=O	/	.	/	.	.	/
COc1ccccc1CNc1nc(NCc2ccccc2OC)c2sccc2n1	/	/	/	/	.	.
COc1ccc(S(=O)(=O)Oc2ccc3ccccc3c2)cc1	.	.	.	.	.	/
CCCCc1c(Cc2ccccc2)ncn1CCc1ccccc1OC	/	-67	/	/	.	.
COCCNc1nc(-c2cc(C)n(CCc3ccc(OC)cc3)c2C)cs1	.	.	.	.	.	/
Cc1ccc(CNc2nc(NCc3ccccc3)nc3ccsc23)c(C)c1	/	/	/	/	.	.
O=C(Nc1ccc(Cl)cc1)Nc1ccccc1CC[N+](=O)[O-]	.	-79	.	.	.	.
O=S(=O)(c1ccc2nc(-c3ccco3)c(-c3ccco3)nc2c1)N1CCOCC1	.	-78	?	.	-55	.
Cc1ccc(OC(C)C(=O)Nc2ccc3c(c2)n(C)c(=O)n3C)cc1C (stereo unspecified)	.	.	.	.	.	/
O=C(NCCCl)NNC(=O)c1cc2ccccc2cc1O	.	.	.	.	.	/
CC(C)COc1ccc(-c2nn(-c3ccccc3)cc2/C=C2/SC(=S)N(CC(=O)O)C2=O)cc1	?	.	.	.	.	/
O=C(Cn1cnc2scc(-c3ccccc3)c2c1=O)NCc1ccco1	.	-66	?	.	.	.
O=C1CCCC2=C1C(c1ccc(O)c(O)c1)Nc1ccc3ccccc3c12 (stereo unspecified)	/	?	?	.	.	/
Cc1ccc(NCC(=O)Nc2ccc(Br)cc2)cc1C	.	.	.	.	.	.
Clc1cccc(Cc2c(-c3ccco3)nc3ccc(Br)cn23)c1	/	-82	/	/	.	.
